The list is not random: actives were taken first. Their share in the collection is about 12%.
Shiga inhibitor: Shiga toxin inhibition. actives 9.2% (n = 290,000). AID 2315. Vero cells, Shiga toxin protein synthesis inhibition reporter. inhibition, % at 38.7 µM; in the data active = inhibition mostly above about 28%, no sharp cut-off; inactive = mostly below about 43%
Sm TGR inh: S. mansoni TGR enzyme inhibition; AID 485364; purified TGR, DTNB reduction, TNB absorbance 405 nm; Potency, µM (doses to about 114 µM), most hits filed as inhibitors; actives 3% (n = 360,000); active = well fitted inhibition curve with a large enough effect; inconclusive = small, poorly fitted or top-dose-only effect; inactive = no such curve, though single readings can be large or run the other way; also: nearly all actives have a fitted effect of over 60% in size
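TGR 20 nM + NADPH 100 uM (dispensed conc.), cpd preinc 15 min RT; start with NADPH (500 uM addition) then DTNB (15 mM addition). Kinetic TNB absorbance, 405 nm filter. Four-parameter Hill fit across titration.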
FMDV antiviral: blocks foot and mouth disease virus; actives 1.2% (n = 410,000); Potency, µM (series often up to 57.9 µM), actives largely listed as inhibitors; FMDV antiviral cell-based qHTS; calls by dose curve; tested in HEK293T cells; also: read-out not given here; nearly all actives have a fitted effect of over 45% in size
CHX counter: counter-screen hit for Shiga toxin inhibitors, cycloheximide; cell reporter, cycloheximide protein synthesis inhibition counterscreen; max response, %; actives 12% (n = 300,000); AID 2314; in the data active = max response mostly above about 13%, no sharp cut-off; inactive = mostly below about 14%; also: read at 38.3 µM for the half of the compounds with a filed dose
Hits are given with their value; 0 = inactive; ? = inconclusive; - = no result given; [ ] = dose if it differs, or a comment.

SMILES	Shiga inhibitor	Sm TGR inh	FMDV antiviral	CHX counter
CC(CCc1ccccc1)NC(=O)C1CCCN(C(=O)c2cc3sccc3n2C)C1 (configuration not stated)	0	0	?	0
COc1cc(/C=C/c2nc(N)nc(-c3ccccc3O)n2)cc(OC)c1OC	0	0	?	0
O=C(NC1CCc2ccccc21)c1cc(COc2ccc(F)cc2Cl)on1 (configuration not stated)	0	0	0	0
c1ccc2c(c1)nc(N1CCN(C3CCCCC3)CC1)c1nnnn12	0	0	-	0
Nc1nc(-c2ccc3ccccc3c2)cs1	86	0	0	43
CCCC(=O)OC1(C(=O)CO)CCC2C3CCC4=CC(=O)CCC4(C)C3C(O)CC21C (configuration not stated)	0	-	-	0
Cc1cc2oc(C(=O)Nc3nonc3C)c(C)c2cc1C	165	0	0	57
COc1ccc(/C(N)=N/OC(=O)c2ccc(C)c([N+](=O)[O-])c2)cc1OC	0	0	0	0
O=C(Cn1ccn(-c2ccc(F)c(F)c2)c(=O)c1=O)NCc1ccccc1	-	0	0	-
Cc1ccc(NC(=O)Cn2ncc(Cl)c(Cl)c2=O)cc1S(=O)(=O)N1CCCCC1	-	8.9µM	28µM	-
CCCOc1ccc(C(=O)CCNc2ccc(C)c(Cl)c2)cc1	0	0	-	0
c1ccc(-c2ccc(SCc3cccnc3)nn2)nc1	137	0	0	27
Cc1cc(C(=O)CSc2nnnn2C)c(C)n1-c1cccc(F)c1	121.6	0	0	40.1
CCc1ccc(S(=O)(=O)/N=C2\C=C(Nc3ccc(O)cc3)C(=O)c3ccccc32)cc1	0	0	35µM	17
CCc1ccc2oc(C(=O)Nc3ccccc3C(=O)OC)cc(=O)c2c1	-	0	0	-
O=C(c1ccc2c(c1)N(Cc1ccc(F)cc1)CCS2)N1CCN(c2ccccc2)CC1	-	0	0	-
CC(C)NC(=O)NC(=O)COC(=O)c1ccc(F)cc1F	0	0	0	0
CN(C)c1ccc(/C=N/NC(=O)c2sccc2-n2cccc2)cc1	98	0	0	39
O=C(CSc1nnc(NC(=O)c2ccccc2)s1)NC1CCCC1	0	0	0	17
Cc1[nH]c2ccccc2c1/C=N/NC(=O)c1cccc([N+](=O)[O-])c1	0	0	0	0
COc1ccc(C(=O)O/N=C(\C)c2cnccn2)cc1	0	0	0	0
CNC(=S)N/N=C(\C)c1ccc(N2CCOCC2)cc1	85	0	0	61
COc1ccc(-c2cnc(SCC(=O)Nc3ccc4c(c3)OCO4)n2Cc2ccco2)cc1	0	0	?	13.8
CCc1ccc(NC(=O)CC2C(=O)N(c3ccc(Cl)cc3)C(=O)N2Cc2cccs2)cc1 (configuration not stated)	-	0	0	-
c1coc(-c2nnc3sc(-c4cccs4)nn23)c1	0	17.8µM	0	13.6
SMILES	Shiga inhibitor	Sm TGR inh	FMDV antiviral	CHX counter
Cc1ccc(-c2nn(CC(=O)NC3CCCCC3)c3c2cnc2ccccc23)cc1	-	0	0	-
[O-][n+]1ccccc1SCc1ccccc1	-	0	0	-
CCc1ccc(N2C(=O)C3C4C=CC(CC4)C3C2=O)cc1 (configuration not stated)	48	0	0	0
CCCCC(=O)Nc1ccc(C(=O)Nc2ccc3c(c2)OCO3)cc1	0	0	-	0
COc1ccc(NC(=O)C2Cc3c(-c4cccc(C(C)=O)c4)ccnc3O2)cc1OC (configuration not stated)	-	-	8.9µM	-
CCOC(=O)c1ccc(NC(=O)CCn2c(=O)c3cccn3c3ccccc32)cc1	-	0	?	-
CCOc1ccc2nc(N(Cc3ccccc3)C(=O)CCNC(C)=O)sc2c1	51.4	0	0	30.4
Cc1ccc(S(=O)(=O)c2nc(-c3ccccc3)oc2N2CCCCCC2)cc1	-	0	0	-
CCn1cc([N+](=O)[O-])c(C(=O)NCc2ccc3c(c2)OCO3)n1	0	0	0	0
CC1CCCCC1NC(=O)COC(=O)/C=C/c1ccco1 (configuration not stated)	-	40µM	0	-
CC1(C)CC(NC(=O)c2cc(COc3cccc(C(F)(F)F)c3)on2)CCO1 (configuration not stated)	48	0	0	29
O=C(Nc1ccc(Cl)cc1)Nc1cccc(C(=O)O)c1	110	0	8.9µM	52
CCN1CCOC(=O)C1CC(=O)Nc1ccc(Br)cc1 (configuration not stated)	-	7.9µM	0	-
O=C(C1=C[C@H](c2ccc(Br)cc2)C[C@H](OCCCCO)O1)N1CCOCC1	0	35µM	0	12
O=C(NN1C(=O)/C(=C/C=C/c2ccco2)SC1=S)c1ccncc1	0	3.16µM	0	0
CCc1ccc(N2C(=O)NC(=O)/C(=C/c3cccn3CCOc3ccc(C)cc3)C2=O)cc1	0	0	0	13
COc1cc(OC)cc(C(=O)N[C@H](C(=O)OCc2cc(=O)oc3cc(C)ccc23)C(C)C)c1	0	0	0	0
COCCNC(=O)CCn1c(=O)c2cc(OC)c(OC)cc2n(CC(=O)Nc2ccccc2OC)c1=O	-	0	0	-
Cc1cc(C)cc(OCC(=O)Nc2nc(-c3cccnc3)cs2)c1	0	0	0	0
NC(N)=NC1=NC(=O)C(Cc2ccccc2)S1 (configuration not stated)	0	0	0	19
O=C(Nc1ccnn1C1CCN(C(=O)c2c(F)cccc2F)CC1)C1CC1	0	0	0	0
CCOc1ccc(N2CC(C(=O)NCc3ccc(F)cc3)CC2=O)cc1 (configuration not stated)	0	0	-	0
Cc1occc1-c1nnc(SCc2cc(=O)n3cc(Br)ccc3n2)n1C	0	45µM	0	0
Cc1nc2sccn2c1CN1Cc2ccccc2OC(c2ccccc2F)C1 (configuration not stated)	-	-	0	-
Cc1ccc(NC(=O)CSc2nnnn2C)cc1S(=O)(=O)N1CCCCC1	-	-	0	-
SMILES	Shiga inhibitor	Sm TGR inh	FMDV antiviral	CHX counter
CSc1ccc(/C=N/NC(=O)c2ccc(O)cc2)cc1	102	0	0	46
O=c1cc(-c2ccccc2)ss1	-	-	0	-
Cc1ccc(C(C(=O)NCc2ccco2)N(CCc2ccccc2)C(=O)Cn2nnc3ccccc32)o1 (configuration not stated)	0	0	0	0
COc1cc2c(cc1NC(=O)C(C)Sc1cccc[n+]1[O-])oc1ccccc12 (configuration not stated)	79	0	0	75
CC1CCN(C(=O)COC(=O)c2ccc(Br)o2)CC1	93.8	0	0	66.6
COC(=O)Nc1ccc2c(c1)OCO2	0	0	0	0
Cc1nc(-c2ccccn2)sc1C(=O)O	0	0	0	0
O=C(Nc1cc(-c2ccccc2)[nH]n1)c1ccccc1	79	0	0	34
Cn1cnc2nc[nH]c2c1=S	-	-	0	-
COc1ccc(C2C3=C(CCCC3=O)N(CC(=O)O)C3=C2C(=O)CCC3)cc1Br	-	-	0	-
Cc1cccc(C)c1OCc1n[nH]c(=S)o1	0	32µM	0	0
COc1ccccc1N(CC1CO1)S(=O)(=O)c1ccccc1 (configuration not stated)	0	0	0	0
COc1ccc(-c2nnn(Cc3ccccc3)n2)cc1	86.4	0	0	44.1
O=C1N/C(=C\c2ccc(O)cc2)C(O)=C1C=NCc1ccccc1	0	0	0	16
Cc1ccc(N2C(=O)C3C4C=CC(C4)C3C2=O)cc1C (configuration not stated)	0	0	0	0
Cn1cccc1C(=O)N1CCC2(CCCN(C(=O)Nc3ccccc3)C2)CC1	-	-	0	-
O=C(O)CCc1cc(F)c(S(=O)(=O)N2CCN(S(=O)(=O)c3ccc4c(c3)OCCO4)CC2)cc1F	0	-	-	0
COC(=O)c1ccccc1NC(=O)CSc1nnc2cc(C)c3cc(C)cc(C)c3n12	-	0	0	-
